The panel holds about 83,000 compounds, 20% with a hit somewhere; the sample as a whole holds those more often.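 The endpoint reported here, percent growth, reads 100 for growth as untreated, 0 for no net growth and -100 for all cells dead.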 Calls of active or inactive are those of the source. How the source made its calls: active means growth percent below 10; inactive means the rest.
These compounds were tested on RPMI-8226 leukemia (assay: NCI-60 one-dose screen, 48 h (100 = growth as untreated, 0 = no growth, -100 = all killed)). Details: 10 µM unless noted.

Compound | growth
COc1ccc([C@H]2[C@H](O)C(=O)N2c2cc(OC)c(OC)c(OC)c2)cc1Cl | 19% (inactive)
COc1cc2c3c(n(CCCNCC4CC4)c(=O)c2cc1OC)-c1cc2c(cc1C3=O)OCO2 | -42.8% (active)
O=C(Cn1cc(CN2C(=O)c3ccc([N+](=O)[O-])cc3C2=O)nn1)Nc1ccccc1Br | 102% (inactive)
COc1ccc(NC(=O)Cn2cc(CN3C(=O)c4ccc([N+](=O)[O-])cc4C3=O)nn2)cc1 | 102% (inactive)
COc1cc2c3c(n(CCCNC4CCCC4)c(=O)c2cc1OC)-c1cc2c(cc1C3=O)OCO2 | -40.1% (active)
CS(=O)c1nccc(-c2c(-c3ccc(F)c(OCCc4ccccc4)c3)nc3sccn23)n1 (centres undefined) | 55.8% (inactive)
COc1cc2c3c(n(CCCNC4CCC4)c(=O)c2cc1OC)-c1cc2c(cc1C3=O)OCO2 | -39.1% (active)
O=S(=O)(Nc1ccc(-n2cnc3cc(-c4ccc(O)cc4)ccc32)cc1)C1CC1 | 79.8% (inactive)
N#Cc1ccc(S(=O)(=O)Nc2ccc(-c3cnc(N)[nH]3)cc2)cc1 | 104% (inactive)
Cn1cc(-c2nn3cc(-c4cccnc4)nc3s2)c2cc(F)ccc21 | 93.9% (inactive)
COc1ccc2oc3c4[nH]c5ccccc5c4c4c(c3c2c1)C(=O)N(O)C4=O | 91.9% (inactive)
COc1ccc(/C(C)=C(\c2ccc(Cl)cc2)c2ccc(OCCN)cc2)cc1 | 67.1% (inactive)
COc1ccc2c(c1)c(-c1nn3c(=O)cc(-c4ccccc4)nc3s1)cn2C | 57.5% (inactive)
Cc1ccccc1/C=C/c1nn2c(-c3ccoc3C)nnc2s1 | 91.4% (inactive)

From PubChem BioAssay (NCI)
